Screening data from PubChem.
L3MBTL1 inh – blocks human L3MBTL1. Q9Y468. AlphaScreen L3MBTL1–H3K9me1 peptide binding. Potency, µM (series often up to 57.1 µM), for the others: at the top dose activity, negative = inhibition, usual class: inhibitors. hit rate 0.66% among 230,000. AID 485360; also: potency is read from the fitted curve at half-maximal effect; % is scaled to controls: 0 for no effect and ±100 for the full control effect; nearly all actives have a fitted effect of over 60% in size
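L3MBTL1 50 nM + b-AHA-H3(1-15)K9me1 75 nM, 30 min RT; compound added, 30 min RT; streptavidin donor/Ni-chelate acceptor beads 10 ug/mL each final, 30 min RT dark; AlphaScreen read.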
PI5P4K alpha inh – blocks human PI5P4K alpha kinase activity | max response, % | P48426 | AID 652105 | hit rate 1.2% among 330,000 | PI5P4Kalpha enzyme, ADP-Glo luminescence, 60 min; hits give low values; active = max response of -50% or lower; inconclusive = between -30% and -50%; inactive = -30% or higher; also: value at the top dose of about 77 µM; % is scaled to controls: 0 for no effect and ±100 for the full control effect
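Human PI5P4Kalpha with substrate in 0.038 M HEPES pH 7.4, 0.28 mM EGTA, 0.1% CHAPS, 5% DMSO; reaction started with 5 microM ATP (final), 60 min at room temperature. ADP formed read by ADP-Glo luminescence.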
BAZ2B inh – inhibitors of human BAZ2B bromodomain | Q9UIF8 | AlphaScreen BAZ2B-H3K14Ac peptide displacement | Potency, µM (doses to about 114 µM), inactives show at the top dose activity change, negative = inhibition, actives largely listed as inhibitors | hit rate 4.4% among 360,000 | AID 504333; also: potency is read from the fitted curve at half-maximal effect; % is scaled to controls: 0 for no effect and ±100 for the full control effect; nearly all actives have a fitted effect of over 60% in size
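AlphaScreen luminescence quantifies BAZ2B engagement of H3K14Ac peptide; the protein and biotinylated peptide are both at 50 nM final, buffer PBS pH 7.4 with 0.01% Tween-20, all steps at room temperature.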
HP1b binding inh – HP1-beta chromodomain-methylated histone interaction inhibition; P83916; AlphaScreen HP1-beta / biotin-H3K9me3 peptide binding; Potency, µM (titrated, usually from 114 µM), without a hit: at the top dose activity change, negative = inhibition, actives largely listed as inhibitors; hit rate 0.56% among 390,000; AID 540317; also: potency is read from the fitted curve at half-maximal effect; nearly all actives have a fitted effect of over 70% in size
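Compound inhibition of the preformed complex between 50 nM HP1-beta and 50 nM biotinylated H3K9me3 peptide was read by AlphaScreen. Buffer was PBS pH 7.4 with 0.01% Tween-20. Incubations ran 30 min at room temperature, with 10 ug/mL donor/acceptor beads.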
JMJD2A Tudor – inhibitors of human JMJD2A Tudor domain. AlphaScreen JMJD2A-Tudor / H3K4me3 peptide binding. Potency, µM (titrated, usually from 114 µM), for inactives: at the top dose activity change, negative = inhibition, actives largely listed as inhibitors. hit rate 4.4% among 390,000; also: potency is read from the fitted curve at half-maximal effect; % is scaled to controls: 0 for no effect and ±100 for the full control effect; nearly all actives have a fitted effect of over 50% in size
KDM4E inh – JMJD2E (human) inhibition | B2RXH2 | JMJD2E catalytic domain, FDH-coupled NADH fluorescence (FDH is formaldehyde dehydrogenase) | Potency, µM (doses to about 57.1 µM), for the others: at the top dose activity change, negative = inhibition, actives largely listed as inhibitors | hit rate 1.6% among 230,000; active = well fitted inhibition curve with a large enough effect, not every such curve was filed as active; inconclusive = small, poorly fitted or top-dose-only effect, or another doubt; inactive = no such curve, though single readings can be large or run the other way;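 also: potency is read from the fitted curve at half-maximal effect; 0% = wells with enzyme and -100% = buffer wells without enzyme; nearly all actives have a fitted effect of over 50% in size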
* hit, by the source's call; ? = inconclusive; . = no result given; ! = a repeat was not active; [ ] = remark or other dose. This is a sample that favours compounds with a hit; in the whole collection about 5.7% have one here. Unless noted, calls follow the shape of the dose curve; as a rule, active = well fitted inhibition curve with a large enough effect; inconclusive = small, poorly fitted or top-dose-only effect; inactive = no such curve, though single readings can be large or run the other way.

SMILES | L3MBTL1 inh | PI5P4K alpha inh | BAZ2B inh | HP1b binding inh | JMJD2A Tudor | KDM4E inh
Cc1cc2oc(=O)cc(CSc3nnc(-c4cccs4)o3)c2cc1C(C)C | -12.2% | 8.3 | -8.1% | -7.3% | 89.1µM* | 3.9%
CN(C)[C@@H]1C(=O)C(C(=O)NCN2CCCC2)=C(O)[C@@]2(O)C(=O)C3=C(O)c4c(O)cccc4[C@@](C)(O)C3CC12 (stereo partly specified) | ? | . | 1.26µM* | . | . | ?
COc1ccc2c(c1)C(=O)/C(=C/C=C/c1ccccc1)CC2 | -0.6% | -3.0 | 6.8% | 28.6% | -28.2%[57.1 µM] | 6.4%
Cc1cc(C)c(/C=C/c2onc(C)c2S(=O)(=O)N2CCC(C(=O)NCC(C)c3ccccc3)CC2)c(C)c1 (stereo unspecified) | . | . | -5.9% | 16.2%[57 µM] | -14.7% | .
O=C(NCc1ccccn1)C(C(=O)c1cccc([N+](=O)[O-])c1)n1cc(Cl)ccc1=O (stereo unspecified) | 11.9% | 0.2 | ? | 29.4% | 5.2% | -14.8%
O=C1CN(C(=O)COc2ccccc2)C(c2ccc(F)cc2)c2cc(Br)ccc2N1 (stereo unspecified) | . | . | -3.9% | 37.4% | -25.3% | .
CC1=NN(c2ccccc2)C(=O)/C1=C\C=C1\N(C)c2ccccc2C1(C)C | ? | -4.1 | 10µM* | 31.6µM* | 56.2µM* | 0.5%
COc1cccc(OC)c1-c1nn2c(-c3cc(-c4ccccc4)n[nH]3)nnc2s1 | -29.4% | -65.8* | 8.91µM* | -34.5% | 44.7µM* | ?
CN(CC1CCCO1)S(=O)(=O)c1ccc(C(=O)Nc2nc(-c3ccccn3)cs2)cc1 (stereo unspecified) | 31.6µM* | -0.4 | 28.2µM* | 16.9% | 50.1µM* | ?
CCCn1c(=N)n(CC(=O)c2ccc([N+](=O)[O-])cc2)c2ccccc21 | -7.5% | -24.2 | 35.5µM* | 17.0% | -22.8% | ?
Cc1ccc(/C=N/n2c(-c3ccccn3)n[nH]c2=S)o1 | ? | -6.9 | 5.01µM* | ? | 5.62µM* | -8.3%
COc1cc(OC)cc(C(=O)Nc2cccc(-c3cn4ccsc4n3)c2)c1 | . | . | 70.8µM* | 0.1%[57 µM] | ? | .
CC(=O)n1nc(-c2ccccc2)nc1NCc1ccc(F)cc1 | . | 0.7 | 31.7% | 117.5% | 29.3% | -4.2%
Cc1nn(C)c2c1c(C(F)(F)F)cc(=O)n2CC(=O)N1CCC(C)CC1 | . | . | -13.4% | 0.6% | -12.0% | .
CCCCn1c(=O)c2oc3ccccc3c2n(Cc2cccc(F)c2)c1=O | . | . | 1.7% | 44.5% | 1.1% | .
O=C(NCc1n[nH]c(=S)n1Cc1ccccc1)c1ccccc1 | 5.4% | 0.7 | -12.1% | 7.6% | ? | -8.7%
CC(C)CCNC(=O)CCCN1C(=O)c2ccccc2Sc2ncccc21 | . | . | -0.4% | 27.4% | 7.7% | .
COc1ccccc1-c1nc(C#N)c(N2CCN(c3ccccc3)CC2)o1 | ? | 15.1 | 11.2µM* | ? | ? | ?
O=C(Cn1c(-c2cccs2)cc2cc(Cl)ccc21)N1CCCCC1 | . | . | 6.0% | 15.4% | -5.6% | .
COc1cnc(-c2ccccn2)nc1Oc1ccc(Cl)cc1 | ? | . | 31.6µM* | 13.5% | -31.3% | 6.2%
COc1ccc(CS(=O)c2nc(C)cc(C)c2S(C)(=O)=O)cc1 (stereo unspecified) | 9.9% | -0.6 | 0.5% | 55.4% | -4.9% | 2.8%
CC1C/C(=C/c2cccs2)C(=O)/C(=C/c2cccs2)C1 (stereo unspecified) | -19.3% | 3.9 | ? | ? | ? | 8.7%
CNC(=S)N(CCc1c(C)[nH]c2ccc(C)cc12)Cc1cccs1 | . | 8.3 | . | -4.0% | ? | -12.5%
Cc1cc(C)c2c(N)c(C(=O)N3CCCCCC3)sc2n1 | . | ? | ? | 2.3% | 35.5µM* | ?
O=c1c2c3c(sc2n2c(=S)[nH]nc2n1-c1ccccc1)CCC3 | . | -18.9 | -1.7% | 3.7% | 3.16µM* | -0.3%
SMILES | L3MBTL1 inh | PI5P4K alpha inh | BAZ2B inh | HP1b binding inh | JMJD2A Tudor | KDM4E inh
COC(=O)[C@@]12C[C@@H](CC(=O)NCc3ccccc3)C(=O)N(Cc3ccc4c(c3)OCO4)C1=CCC(C)(C)C2 | . | -5.8 | . | . | . | .
CC(C)N1CCN(Cc2cccc(-n3cccn3)c2)CC1CCO (stereo unspecified) | 8.1% | -2.5 | 3.0% | 30.0% | 0.0% | 2.5%
COc1ccc(CCNCCN2CCOCC2)cc1 | -3.8% | 7.0 | 25.1µM* | ? | 20µM* | .
COc1cc(-c2c(C#N)c(N)nc3[nH]c(=S)[nH]c(=O)c23)ccc1O | . | -67.3* | -4.6% | 43.2% | -13.8% | .
Nc1nc(NCc2ccco2)nc(N2CCOCC2)c1[N+](=O)[O-] | 1.1% | -8.2 | -12.6% | 16.3% | -14.6% | -6.5%
CCOCc1cnc(C)nc1NCC(=O)c1c(C)n(C)c2ccc(OC)cc12 | -11.1% | -4.9 | 50.1µM* | 12.6% | 2.1% | -12.0%
Cc1ccc(S(=O)(=O)N/N=C/c2cccn2-c2ccc(Cl)cc2)cc1 | -0.4% | -7.6 | -2.2% | ? | 56.2µM* | -20.6%
Cc1ccc(CCNc2nc3c(S(=O)(=O)c4ccc(C)cc4)nnn3c3ccsc23)cc1 | . | . | -12.7% | 24.4% | -4.0% | .
CN1CCN(c2ccc(NC(=S)NC(=O)c3cccc4c(Br)cccc34)cc2)CC1 | . | -1.0 | ? | 7.5% | -32.3% | .
C[C@H](NC(=O)C1CCN(S(=O)(=O)c2ccccc2)CC1)C(=O)NCc1ccc(F)cc1 | . | 9.1 | 1.5% | 16.4%[57 µM] | -18.1% | .
CCOc1ccc(NC(=O)c2sc3ccccc3c2Cl)cc1 | . | . | -1.4% | 31.1% | -2.6% | .
O=c1[nH]c2ccccc2nc1C(Cl)c1ccccc1 (stereo unspecified) | . | . | 56.2µM* | . | . | ?
CC(C)=CC(=O)OCC(=O)Nc1ncc(Cl)c(C)c1Cl | -26.4% | . | ? | 15.5% | -17.5% | 4.1%
COc1ccc(N2CCN(CCCNC(=O)Cn3c(=O)c4cccn4c4cccnc43)CC2)cc1 | . | -1.2 | 31.6µM* | -12.0% | 50.1µM* | .
O=C(O)c1ccccc1NS(=O)(=O)c1cccc2cccnc12 | . | -5.9 | -31.9% | -4.2% | 20µM* | 8.3%
CCOc1ccc(/C=C/C2=Cc3c(sc(NC(=O)CSc4n[nH]c(N)n4)c3C#N)C(C)(C)C2)cc1 | -8.5% | . | 39.8µM* | -30.3% | ? | -1.6%
Cn1c(CC(=O)Nc2ccccc2)n[nH]c1=S | -0.7% | -1.9 | -12.2% | 25.0% | 5.01µM* | -10.5%
O=C(CCS(=O)(=O)c1cccc2nonc12)Nc1ccc(Br)cc1 | . | -6.0 | -1.1% | 5.0% | 79.4µM*! | .
CCOC(=O)C1=C(C)N=C2SC(C(=O)OC)=CC(=O)N2C1c1ccc(F)cc1 (stereo unspecified) | -2.2% | . | ? | ? | 25.1µM* | -3.2%
Cc1ccccc1OC(=O)CSc1nnc(-c2ccc(F)cc2)o1 | . | . | -2.2% | 65.8% | 0.7% | .
COc1ccc(NC(=S)Nn2cnnc2)cc1OC | 0.4% | -1.8 | -32.7% | ? | 17.8µM* | -16.7%
CN1CCN(c2ccc(NC(=S)NC(=O)c3cccc4ccccc34)cc2)CC1 | . | 1.6 | 35.5µM* | ? | ? | .
COc1cc(CN2CCCCC2)ccc1OCc1ccccc1 | -2.9% | -2.2 | ? | ? | 31.6µM* | .
N#C/C(=C(/O)COC(=O)CCc1ccc(S(=O)(=O)N2CCOCC2)cc1)c1nc2ccccc2[nH]1 | -17.3% | -51.6* | 1.7% | 37.5% | 1.5% | ?
